Here are results for 57 compounds from ChEMBL document CHEMBL4513216, “Probing the Open Global Health Chemical Diversity Library for Multistage-Active Starting Points for Next-Generation Antimalarials” (ACS Infect Dis, 2020).

Hit rate of the full screen: of about 69,000 compounds, about 8,600 (12%) showed an effect of 50% or more. Shown is part of a subset that was picked to be rich in strong results.

In this assay the test system is Plasmodium berghei. Put plainly: Screen against P. berghei liver stage (PbLuc), transformed with Luciferase, at 10uM. In kind it is functional, HepG2. The settings on record: tested at 10 uM.
As for `CN(C)C(=O)Cn1c(C2CC2)c(CN2CCOCC2)c2cccnc21`, the INHIBITION stood at -13.2%. For the compound `O=C1CC(NCc2ccncc2)CN1Cc1cccc(F)c1` (configuration not stated), the INHIBITION came to 63.5%.

Consider `Cc1nc(CN2CCC3(CCN(c4cnn(C)c4)C3=O)C2)cs1` (configuration not stated), for which the INHIBITION is reported as -17.2%. The same measure for `COC[C@H]1CCC[C@]12CN(S(=O)(=O)c1cccs1)CCO2`: -0.554%; for `Cc1nc(N2CCCCC2)ncc1-c1cc(O)nc(N2CCCCC2)n1`: 25.1%. The same measure for `Cc1cnc(C)c(N2CCC(C(=O)O)(n3ccc(C(C)(C)C)n3)CC2)n1`: 3.84%; for `CCNC(=O)c1ccnc(N2CCCC(COc3ccccc3C)C2)c1` (configuration not stated): 30.9%; for `CC(C)COCCNC(=O)NC1CCCN(c2cnn(C)c2)C1` (configuration not stated): -49.3%. To `CCn1nc(C)c2nnn(CC(=O)Nc3cccc(C)c3)c(=O)c21` belongs 42.4%. For `CCN(CC)C(=O)CN1CCCC(c2nc(C)c3c(n2)N(C)CCC3)C1` (configuration not stated), the INHIBITION turned out to be 36%. To `CN(C)c1ccc(NC(=O)c2ccnn2C)nc1` belongs -62.7%; to `COc1cc(-c2n[nH]c(CO)n2)cc(OC)c1OC`, 17.1%. In the case of `COCc1nc(-c2ccnc(N3CCNCC3)n2)no1`, the INHIBITION is listed as 38.3%.

Take `O=C(Cn1nc(-c2ccc(F)cc2)oc1=O)NCCc1ccccc1`: the INHIBITION was found to be 27.6%. To `Cc1ccc(CN2CCC3(CC(C(=O)NC4CCC4)=NO3)C2)o1` (configuration not stated) belongs 56.7%; to `CC(=O)c1cccc(OCCCC(=O)N(C)Cc2ccccn2)c1`, 3.47%; to `CC(=O)NCCC1CCCCN1S(=O)(=O)c1cccc(F)c1` (configuration not stated), -40.5%. To `Cn1ncc(N2CCC(CNC3Cc4ccccc4C3)C2)cc1=O` (configuration not stated) belongs 58.7%; to `Cc1noc(C)c1CN1C[C@H](OCC2CC2)[C@H]2OCCC[C@H]21`, -1.64%.

`CCOc1ncccc1NC(=O)N1CCOCC1C` (configuration not stated): the INHIBITION is 52.2%.

`Cc1cccc(CN2C(=O)CO[C@@H]3CN(Cc4nccn4C)C[C@H]32)c1`: the INHIBITION was 36.1%. To `O=C(COc1cccc(F)c1)N1C[C@@H](O)[C@H](N2CCCC2)C1` belongs 53.5%; to `Cc1ccc2c(c1)CN(C(=O)c1cnc(C)cn1)C(CN(C)C)CO2` (configuration not stated), 66.5%. Take `CO[C@@H]1CCN(Cc2cnn(C)c2)[C@@H]2CN(Cc3ccco3)C[C@@H]21`: the INHIBITION was determined as 7.11%.

For `Cc1cccnc1CN1CCOC(Cc2cccc3ccccc23)C1` (configuration not stated), the INHIBITION is given as 42.1%. Consider `c1cnc(NCc2nnn3c2CN(Cc2cccs2)CCC3)nc1`, for which the INHIBITION amounted to 24.9%.

Regarding `NS(=O)(=O)CCNC(=O)C1(c2ccc(Br)cc2)CC1`, the INHIBITION is recorded as -8.19%. The same measure for `O=C1CC[C@H]2[C@H](CCN2S(=O)(=O)C2CC2)N1CCN1CCCC1`: 85.6%; for `CCOc1ccc(C2SCC(=O)Nc3c2c(=O)[nH]n3C(C)C)cc1` (configuration not stated): 44.9%.

On to `CN(C)S(=O)(=O)N(Cc1cscn1)c1ccccc1`, for which the INHIBITION is listed as 62.4%. The same measure for `CN(Cc1cccc(-n2cccn2)c1)Cc1c[nH]cn1`: 35.05%; for `c1cnn(-c2ccc(CN3CCCC(Cn4cncn4)C3)cc2)c1` (configuration not stated): 13.3%; for `CS(=O)(=O)Nc1ccn(Cc2cccc(F)c2)n1`: 49.1%. The same measure for `OCc1cc2ccccc2nc1N1CCCC1`: 16.8%; for `CCc1cc(N(C)Cc2nonc2C)nc(N(C)C)n1`: 31.7%. As to `CNC(=O)C1CCN(C(=O)NCCc2ccc(Cl)s2)CC1`, the INHIBITION came out at 23.5%. The same measure for `COCC(=O)N1CCC2(CC1)COC(COCc1ccccn1)C2` (configuration not stated): 33%; for `CN(CCOc1ccccc1)C(=O)Nc1cccn(C)c1=O`: 82.4%; for `O=C(c1cc[nH]n1)N1CCCC(c2cccc(-n3ccnc3)n2)C1` (configuration not stated): 14.4%. For the compound `CCC(Cn1ccnc1)n1cnc2scc(C)c2c1=O` (configuration not stated), the INHIBITION was determined as 14.9%. To `CN(Cc1ccsc1)C(=O)CN1CCc2c(ncn2C)C1` belongs -1.15%. With `CCn1cc(NC(=O)CCc2ccc3c(c2)OCCCO3)cn1`, the INHIBITION was 55.5%. The same measure for `C=C(C)COc1ccc(C(=O)N(C)C(C)c2ccon2)cc1` (configuration not stated): -1.38%; for `Cc1ncsc1-c1nc(CC2CCN(C)CC2)nn1Cc1ccccc1`: 47.5%. To `CC(=O)c1c(C)nn(S(=O)(=O)c2ccc(Cl)cc2)c1C` belongs -16.6%; to `CC(=O)N1N=C(Cc2ccccc2)OC1C(=O)NCC(=O)OC(C)(C)C` (configuration not stated), 12.5%; to `CC(=O)N1CCCC2(CCN(Cc3ccc(Cl)c(C(F)(F)F)c3)C2)C1` (configuration not stated), -18.5%. The same measure for `Cc1ccc([C@]2(O)CC[C@H]3CN(Cc4ccncc4)C[C@H]32)nc1`: 66.4%. Take `Cc1ncsc1CN1CC[C@H]2OCC[C@@]2(C(=O)NCC2CC2)C1`: the INHIBITION is 53.4%. To `O=C(NCCN1CCOCC1)C1=NOC2(CCN(Cc3nccs3)C2)C1` (configuration not stated) belongs 41.6%. To `COC1COC2(CCN(C(=O)c3ccccc3F)CC2)C1` (configuration not stated) belongs 62.9%; to `CCCOCC1CCN(C(=O)c2cnc(-c3cccnc3)nc2O)C1` (configuration not stated), -27.3%. To `CCOC1COC2(CCN(c3ncc(C)cn3)CC2)C1` (configuration not stated) belongs 10.6%; to `Cn1cc(C(C)(O)CNc2ccc(Cl)c(C#N)n2)cn1` (configuration not stated), -10.7%; to `OCCCNC1CCc2cc3c(cc21)OCCO3` (configuration not stated), -56.6%. Regarding `CC(C)c1nnc(NC(=O)CSCc2cc(=O)n3ccccc3n2)s1`, the INHIBITION is on record as 38.9%.

As to `CN(C)C[C@@H]1OC[C@H]2CN(Cc3ccoc3)CC[C@H]21`, the INHIBITION turned out to be -87.7%.
